The values that follow come from ChEMBL document CHEMBL5308504, “Tm Shift (DSF) assay results for EUbOPEN Chemogenomics Library” (2023).

SMILES strings stand for the structures.

This assay addresses Cyclin-dependent kinase 2 (Homo sapiens) (UniProt P24941). Conditions: Compound concentration 20.0 uM, Protein concentration 2.0 uM, Result type QC Liability.
Broadly, the ΔTm is the change in melting temperature against a reference sample. As to `Cc1nc2cccnc2n2c(-c3cc(C(C)(C)O)ncc3Cl)nnc12`, the ΔTm worked out at 0.85 °C.
The same measure for `CN1CCC(C#N)(NC(=O)[C@@H](NC(=O)N2CCOCC2)C(C)(C)C)CC1`: 0.23 °C; for `N#Cc1c(SCc2csc(-c3ccc(Cl)cc3)n2)nc(N2CCCC2)c(C#N)c1-c1ccc(OCCO)cc1`: 0.34 °C.
The same measure for `COc1ccc(CC[C@@H](OC(=O)[C@@H]2CCCCN2C(=O)[C@H](c2cc(OC)c(OC)c(OC)c2)C2CCCCC2)c2cccc(OCCN3CCOCC3)c2)cc1OC`: -1.5 °C; for `Fc1ccc(-c2nc(-c3c(F)cccc3F)[nH]c2-c2ccncc2)cc1`: 1.7 °C.
The same measure for `Cc1ncc(C(=O)Nc2cc(C(C)(C)C)on2)cc1-n1cc(-c2cnn(C)c2C)nn1`: 0.45 °C; for `C[C@@]1(Cc2ccc(C#N)cc2)C(=O)N(c2cc(Cl)cc(Cl)c2)c2ncc(C(=O)NC3(c4nc(C5CCC5)no4)CC3)n21`: -0.03 °C; for `O=C(O)c1cccc(C2=C(c3cc(Cl)ccc3OCc3ccc(F)cc3F)CCC2)n1`: -1.05 °C.
Turning to `Cc1cc(-c2ccnc(Nc3cnn(C)c3)n2)ccc1CNC(=O)N1CC(OC(C)C)C1`, the ΔTm amounted to 1.31 °C.
The same measure for `CN[C@@H](C)C(=O)N[C@H](C(=O)N1CCC[C@H]1C(=O)Nc1sc(-c2ncco2)nc1-c1ccccc1)C1CCCCC1`: -0.21 °C; for `Fc1ccc(-c2nc(-c3ccc4ccccc4c3F)[nH]c2-c2ccncc2)cc1`: -0.5 °C; for `CN(CC(=O)Nc1ccc(F)c(F)c1F)C(=O)c1ccc2c(c1)OCCO2`: 0.89 °C.
In the case of `Cc1n[nH]c2ncc(C(=O)N3CCC[C@H]3c3ccc(Cl)cc3)cc12`, the ΔTm is 0.82 °C.
Regarding `N[C@@H]1CCCC[C@H]1Oc1ccc2ncc(-c3cc4ccccc4o3)n2n1`, the ΔTm was found to be 1.2 °C.
